About 83,000 compounds went through this panel and 20% of them were active in at least one assay; those are over-represented in the sample as a whole.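 Single-dose data. Exposure time 48 hours. Values below 10 considered active.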 Activity calls are given as the source filed them.
system: SN12C renal; assay: NCI-60 one-dose screen, 48 h (100 = growth as untreated, 0 = no growth, -100 = all killed); settings: 10 µM unless noted

SMILES | growth
CN1CCN(c2ccc3c(c2)nc(NNC(=O)c2cnccn2)c2cccn23)CC1 | 27.6% (inactive)
Cc1cc(C)c(-c2c(O)c(Br)c(-c3c(C)cc(C)c(Br)c3C)c(O)c2Br)c(C)c1Br | 37.2% (inactive)
CCCCCCCCCCCCCCCCCCOc1ccccc1CC(=O)NCC[N+]1(C)CCOCC1 | 40.5% (inactive)
O=C(/C=C/c1cccc(Cl)c1)c1cccc(OCCCCOc2cccc(C(=O)/C=C/c3cccc(Cl)c3)c2)c1 | 92.9% (inactive)
Cc1ccc(-c2nc(C#N)c(S(=O)(=O)NCCO)o2)cc1 | 81.2% (inactive)
NC(=O)c1ccc(NC(=O)c2oc3ccccc3c2-c2cnn(-c3ccccc3)c2)cc1 | 14.7% [50 µM] (inactive)
O=C(CBr)CN1C(=O)c2ccccc2C1=O | 109% (inactive)
CCN(CC)c1ccc(/C=C\c2cc(C)c3cc(C)ccc3n2)cc1 | 45.1% (inactive)
C=CCN=C(N)SCCCCCCSC(N)=NCC=C | 97.4% (inactive)
Clc1nn2c(Cn3cnc4c(NCc5ccccc5)ncnc43)nnc2c2ccccc12 | 32% (inactive)
CCOC(=O)c1ccc2c(c1)c1c(C)c3ccncc3c(C)c1n2C | 4.36% (active)
CCCCCCCCn1ccc2cc(NC(=O)Cn3cc(CN4CCCCCC4)nn3)ccc21 | 23% (inactive)
N#CC(C#N)N=Nc1ccc(Cl)cc1Cl | 82.9% (inactive)
Brc1ccc(-c2cnc3nonc3n2)cc1 | 96.1% (inactive)
COc1cccc(C(=O)OCC(O)C(=O)NC23CC4CC(CC(C4)C2)C3)c1 (stereo not given) | 95.5% (inactive)
O=C(Nc1cccc(NC(=O)C2CCCCC2)c1)c1ccccn1 | 102% (inactive)
Cc1cc(C)cc(Nc2ccc([N+](=O)[O-])c(NCCN3CCOCC3)n2)c1 | 32.2% (inactive)
Cn1c(=O)c2c(c3ccccc31)OC(N)=C(C#N)C21C(=O)c2ccccc2C1=O | 90.1% (inactive)
COc1cccc(/C=C2\COc3ccc(O)cc3C2=O)c1 | 30.1% (inactive)
C=C(CN1CC=CCC1)[C@@H]1CC[C@]2(CO)CC[C@]3(C)[C@H](CC[C@@H]4[C@@]5(C)CC[C@H](O)C(C)(C)[C@@H]5CC[C@]43C)[C@@H]12 | 98.1% (inactive)
COc1ccc(/C(C)=C(\c2ccc(Cl)cc2)c2ccc(OCCN3CCCC3)cc2)cc1 | 66.5% (inactive)
CC/C(Cc1ccccc1)=C(\c1ccc(OCCN2CCCCCC2)cc1)c1ccc(OC(=O)NCc2ccccc2)cc1 | 66% (inactive)
N=c1sc(Cc2cc(Cl)ccc2Cl)cn1CC(=O)c1ccccc1 | 63% (inactive)
Cc1cc(C(=O)Nc2cc(Nc3ncccc3-c3ncnc4nc[nH]c34)ccc2F)cc(C(F)(F)F)c1 | 55.7% (inactive)
C[C@@H]1O[C@@H](O[C@@H]2C[C@H](c3ccc4c(c3O)C(=O)C3=C(C4=O)[C@@]4(O)C(=O)C[C@](C)(O)C[C@@]4(O)C=C3)O[C@H](C)[C@H]2O)C[C@H](O)[C@@H]1O | 94.2% (inactive)
